Measured values from PubChem BioAssay.
Calls of active or inactive are those of the source.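 How the source made its calls, unless noted: active means inhibition at or above 50% at 10 µM; inactive means inhibition below 50%.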

Key:
[1] = inhibitors of TNFa-induced NFkB p65 translocation, primary screen, imaging, HUVEC, MLSMR starter and 10KST1 sets (AID 438;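 active means inhibition above 20% together with a positive visual image hit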;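 further: compound added about 3h40 before a 20 min TNFalpha stimulation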;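 on inhibition: signal is the nuclear over cytoplasmic p65 intensity ratio per well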); conditions: HUVEC TNFa-induced p65 nuclear translocation; cell count: measured here: nuclei count (cytotoxicity indicator), at 2.08 µM; inhibition: at 2 µM, stronger effect = higher value, 0% TNFa-plus-vehicle, 100% no-TNFa wells
[2] = inhibitors of mutant huntingtin aggregation, primary screen, imaging, exon1htt(103Q)mCFP cells, high-content imaging (AID 483;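 active means visual image review flags a hit and inhibition of aggregation exceeds 20%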;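 further: compound exposure lasted 3 days before fixation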;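 on nuclei count: percent of the per-plate median nuclei count of sample wells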); conditions: exon1htt(103Q)mCFP cell line, aggregate imaging, at 2 µM; inhibition of aggregation: stronger effect = higher value; nuclei count: measured here: cell count, toxicity
[3] = inhibitors of E-selectin induction by TNFa, primary screen, imaging, HUVEC, immunofluorescence, MLSMR starter and 10KST1 sets (AID 487;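 active means visually confirmed hit in the image check and inhibition above 20%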;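 on inhibition: signal is fraction of cell area covered by stained E-selectin grains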;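 on nuclei count: 100% = median nuclei count of all wells on the same plate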); conditions: HUVEC TNFalpha-induced E-selectin immunofluorescence imaging, at 2 µM; inhibition: stronger effect = higher value; nuclei count: measured here: cell number, toxicity
[4] = biological target: Voltage-gated potassium channel subunit beta-2 (Rattus norvegicus) (UniProt P62483); experiment: KvBeta enzyme negative modulators, primary screen, biochemical, NADPH fluorescence (AID 622;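 active means fluorescence slope higher than the sample average by over 3 SD, cut at about -0.22 in these data, passing the limit was not always enough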;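 further: slope of raw intensity against log time taken from 70 to 1610 s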); conditions: recombinant KvBeta, 4-cyanobenzaldehyde reduction, at 10 µM, stronger effect = higher value
Voltage-gated potassium channel subunit beta-2 (Rattus norvegicus), sequence (P62483 whole entry, looked up): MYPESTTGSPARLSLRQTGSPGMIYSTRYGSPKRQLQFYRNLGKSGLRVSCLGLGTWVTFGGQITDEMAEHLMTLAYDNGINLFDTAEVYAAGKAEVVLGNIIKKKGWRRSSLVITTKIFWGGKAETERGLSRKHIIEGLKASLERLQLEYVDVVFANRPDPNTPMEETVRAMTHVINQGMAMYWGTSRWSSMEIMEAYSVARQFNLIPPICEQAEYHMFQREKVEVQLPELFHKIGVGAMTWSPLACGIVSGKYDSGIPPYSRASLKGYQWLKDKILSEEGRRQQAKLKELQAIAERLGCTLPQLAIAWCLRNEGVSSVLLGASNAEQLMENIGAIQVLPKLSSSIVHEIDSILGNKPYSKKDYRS

[5] = biological target: Voltage-gated potassium channel subunit beta-2 (Rattus norvegicus) (UniProt P62483); experiment: KvBeta positive modulators, primary screen, biochemical, NADPH fluorescence (AID 623;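 active means NADPH fluorescence slope more negative than the mean of all samples by about 3 SD, 99.7% confidence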;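 further: fluorescence intensity change per second fitted from 20 to 320 s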); conditions: Recombinant KvBeta, NADPH fluorescence decrease slope, 10 min; at 10 µM; stronger effect = lower value
[6] = biological target: Alpha-2C adrenergic receptor (Homo sapiens) (UniProt P18825); experiment: modulators of alpha2C/GIRK thallium flux, primary screen, cell-based, HEK293 alpha2C/GIRK1/2 (AID 624;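 active means fluorescence slope after compound addition differing from the mean of all screened samples at 99.7% confidence, in either direction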;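 further: slope of fluorescence ratio to pre-addition baseline per second over 15 to 24 s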); conditions: thallium flux BTC fluorescence, at 10 µM, actives lie on both sides
Alpha-2C adrenergic receptor (Homo sapiens), sequence (P18825 whole entry, looked up): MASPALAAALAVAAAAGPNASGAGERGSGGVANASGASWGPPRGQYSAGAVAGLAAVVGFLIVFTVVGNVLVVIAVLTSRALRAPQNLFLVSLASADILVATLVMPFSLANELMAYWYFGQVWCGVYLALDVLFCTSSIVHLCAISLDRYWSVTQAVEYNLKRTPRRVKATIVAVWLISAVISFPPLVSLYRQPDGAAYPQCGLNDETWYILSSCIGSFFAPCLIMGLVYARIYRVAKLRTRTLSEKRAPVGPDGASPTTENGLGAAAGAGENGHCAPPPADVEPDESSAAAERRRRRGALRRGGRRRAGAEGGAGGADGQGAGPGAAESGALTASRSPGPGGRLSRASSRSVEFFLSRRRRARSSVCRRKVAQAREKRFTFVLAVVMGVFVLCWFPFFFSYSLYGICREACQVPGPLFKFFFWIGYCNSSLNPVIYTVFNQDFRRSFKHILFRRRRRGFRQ

[7] = inhibitors of Sendai virus-induced IRF3 signaling, primary screen, TLR/RLR signaling modifier project, cell-based, Sendai virus stimulus, luciferase, 10K MLSCN set (AID 602276); conditions: HEK293 RL24 IRF3 luciferase reporter, at 10 µM, stronger effect = higher value;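 further: firefly luciferase from ISG56 promoter only with Renilla not read in this screen; 0% = Sendai virus plus DMSO and 100% = medium plus DMSO without virus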
[8] = inhibitors of poly I:C-induced TLR3 signaling, primary screen, cell-based, poly I:C stimulus, luciferase, 10K MLSCN set (AID 602277;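 active means inhibition of the reporter signal at or above 50%; inactive means inhibition below 50%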); conditions: HEK293-TLR3 RL24 IRF3 luciferase reporter, at 10 µM, stronger effect = higher value

Row | SMILES | cell count [1] | inhibition [1] | inhibition of aggregation [2] | nuclei count [2] | inhibition [3] | nuclei count [3] | fluorescence slope [4] | NADPH fluorescence slope [5] | slope [6] | inhibition [7] | inhibition [8]
1 | C=CCc1cccc2cc(C(=O)NCc3cccnc3)c(=O)oc12 | 329 | 3.5% (inactive) | -4.3% (inactive) | 101% | 4.6% (inactive) | 117% | -0.437 (inactive) | 1.5e-05 (inactive) | 0.00312 (inactive) | -3.91% (inactive) | 20.3% (inactive)
2 | CCCn1c(=NC(C)=O)c(C#N)cc2c(=O)n3cccc(C)c3nc21 | 462 | -0.9% (inactive) | 0.6% (inactive) | 99.9% | -35.4% (inactive) | 131% | -0.0531 (inactive) | -1e-05 (inactive) | 0.0086 (inactive) | -11.4% (inactive) | 1.19% (inactive)
3 | COC(=O)c1sc(N)c(C(=O)OC)c1CSc1nc2sc3c(c2c(=O)n1C)CCC3 | 428 | 14.1% (inactive) | -20% (inactive) | 104% | 2.9% (inactive) | 111% | -0.524 (inactive) | -6.8e-06 (inactive) | 0.00788 (inactive) | -6.85% (inactive) | 15% (inactive)
4 | Cc1nc2cc(C(=O)O)ccc2n1-c1ccc(F)cc1F | 672 | -1.5% (inactive) | -2.2% (inactive) | 99.5% | -12.5% (inactive) | 116% | -0.527 (inactive) | -4.1e-05 (inactive) | 0.00687 (inactive) | 4.77% (inactive) | 27.2% (inactive)
5 | CCN=C1SC(CC(=O)Nc2ccccc2OCC)C(=O)N1CC (centres undefined) | 613 | -14.1% (inactive) | -12.5% (inactive) | 100% | 0.9% (inactive) | 92.3% | -0.488 (inactive) | -3.2e-05 (inactive) | 0.00493 (inactive) | 12.4% (inactive) | 20.8% (inactive)
6 | Fc1ccc(-c2csc3nnc(SCc4cccnc4)n23)cc1 | 376 | 4.4% (inactive) | -9.6% (inactive) | 97.5% | -30% (inactive) | 116% | -0.312 (inactive) | -2.7e-05 (inactive) | 0.00572 (inactive) | 1.55% (inactive) | 20.4% (inactive)
7 | Cc1ccc(-n2c(-c3ccncc3)nnc2-c2cccs2)cc1 | 456 | -3.2% (inactive) | -22.5% (inactive) | 104% | -55.2% (inactive) | 119% | -0.384 (inactive) | -4.2e-05 (inactive) | 0.0046 (inactive) | 11.8% (inactive) | 12.5% (inactive)
8 | Cc1ccc(C)c(NC(=O)CSc2nnc(-c3ccccc3)o2)c1 | 613 | -6% (inactive) | 18.9% (inactive) | 89.2% | -45.1% (inactive) | 104% | -0.543 (inactive) | 8.3e-06 (inactive) | 0.00712 (inactive) | 10% (inactive) | 29.3% (inactive)
9 | CCn1c(SCC(=O)N2CCOCC2)nc2c(c1=O)SC(C)C2 (centres undefined) | 298 | 9.4% (inactive) | 21.4% (inactive) | 89.2% | 20% (inactive) | 93.4% | -0.542 (inactive) | -3.5e-06 (inactive) | 0.00531 (inactive) | -5.39% (inactive) | 4.93% (inactive)
10 | CCN(CC)C(=O)C1CCCN(c2ncnc3c2cnn3-c2ccc(Cl)cc2)C1 (centres undefined) | 745 | -5.2% (inactive) | 0.8% (inactive) | 103% | -21.1% (inactive) | 109% | -0.543 (inactive) | -1.7e-05 (inactive) | 0.00713 (inactive) | 10.8% (inactive) | 53.6% (active)
11 | CCOC(=O)CNC(=O)CSc1nnnn1-c1cc(C)ccc1C | 355 | -3.6% (inactive) | 14.6% (inactive) | 89.4% | 51.5% (inactive) | 82% | -0.533 (inactive) | 3e-05 (inactive) | 0.00704 (inactive) | 4.69% (inactive) | 10.9% (inactive)
12 | CSCCC(NC(=O)c1occc1C)C(=O)O (centres undefined) | 361 | 4% (inactive) | -17.4% (inactive) | 108% | -91.1% (inactive) | 149% | -0.351 (inactive) | -6.3e-05 (inactive) | 0.00359 (inactive) | 7.31% (inactive) | 21.8% (inactive)
13 | CC1CCN(C(=O)Cn2cc3c(n2)CCCC3)CC1 | 931 | -1.8% (inactive) | -26% (inactive) | 114% | -6.8% (inactive) | 89.8% | -0.612 (inactive) | -7.4e-06 (inactive) | 0.00712 (inactive) | -32.6% (inactive) | -60.8% (inactive)
14 | Cc1ccc2[nH]c(=O)c(-c3noc(-c4ccncc4)n3)cc2c1 | 474 | -9.1% (inactive) | -82.1% (inactive) | 65% | -51% (inactive) | 93.8% | -0.31 (inactive) | -6e-05 (inactive) | 0.0054 (inactive) | 8.49% (inactive) | 12.4% (inactive)
15 | COc1ccc(CNC(=O)CN(C(=O)c2ccc(CN3CCOCC3)o2)C2CCCC2)cc1 | 449 | 5.5% (inactive) | -0.5% (inactive) | 98.3% | -94.6% (inactive) | 107% | -0.613 (inactive) | -4.4e-05 (inactive) | 0.00446 (inactive) | 17.1% (inactive) | 11.7% (inactive)
16 | CCN(CC)C(=O)C1=C(C)Nc2nnnn2C1c1cccnc1 (centres undefined) | 346 | 9.3% (inactive) | 11.2% (inactive) | 102% | -55.9% (inactive) | 109% | -0.567 (inactive) | 1.1e-05 (inactive) | 0.0059 (inactive) | 11.8% (inactive) | 16.8% (inactive)
17 | COc1cc(CN(C)CC(=O)c2[nH]c(C)c(C(C)=O)c2C)ccc1OC(F)F | 443 | 1.6% (inactive) | -11% (inactive) | 95.9% | -86.8% (inactive) | 129% | -0.616 (inactive) | -2.3e-05 (inactive) | 0.00408 (inactive) | -17.1% (inactive) | -82.6% (inactive)
18 | COc1ccc2nc(SCC(=O)NC(C)C)[nH]c2c1 | 626 | 1.4% (inactive) | -0.8% (inactive) | 104% | -35.2% (inactive) | 107% | -0.478 (inactive) | 5.9e-05 (inactive) | 0.0062 (inactive) | -7.68% (inactive) | -5% (inactive)
19 | CC1CCCN(C(=O)c2cc(F)c(F)cc2Cl)C1 (centres undefined) | 888 | -1.3% (inactive) | 39.2% (inactive) | 88.6% | -25.2% (inactive) | 94% | -0.617 (inactive) | -3.8e-05 (inactive) | 0.00409 (inactive) | 2.92% (inactive) | 7.68% (inactive)
